# Screens: PubChem, several laboratories
# tim10-1 inh: growth inhibitors of tim10-1 mutant yeast, primary screen, luminescence, uHTS; S. cerevisiae tim10-1 ts strain growth, BacTiter-Glo, 24 h; inhibition, % at 20 µM; 330,000 tested, 2.2% active;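 active = inhibition of at least 40%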;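 also: mutant grown at 25 °C; 0% = DMSO wells with yeast and 100% = wells holding no yeast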
# SKKanGAS inh: S. pyogenes SKKanGAS growth inhibitors in kanamycin, primary screen, streptokinase expression inhibitor project, SKKanGAS strain, BacTiter-Glo luminescence; 6 h; inhibition, % at 7.5 µM; 300,000 tested, 1.3% active;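 active = mean replicate score, as percent of positive control median, at least 50; inconclusive = mean below 50 but one replicate at or above 50; inactive = mean and every replicate below 50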;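 also: strain carries kanamycin resistance gene driven by streptokinase promoter and grows in 40 µg/ml kanamycin; loss of luminescence reflects streptokinase promoter inhibition or plain growth inhibition; 0% = median of DMSO wells and 100% = positive control at its reference dose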
# TIM10 inh: growth inhibitors of isogenic TIM10 control yeast, primary screen, counter-screen for tim10-1 yeast inhibitor project, luminescence, uHTS; S. cerevisiae TIM10 strain growth, BacTiter-Glo luminescence, 24 h; inhibition, % at 10 µM; 330,000 tested, 1.4% active; AID 463195, 2010;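 active = inhibition of 40% or more at the single tested concentration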;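 also: wild-type TIM10 isogenic control strain grown at permissive 25 °C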
# Calb FLC: C. albicans growth inhibition with fluconazole, primary screen, CaCi-2 strain, Alamar Blue fluorescence. C. albicans CaCi-2 (fluconazole-resistant clinical isolate) + fluconazole, 48 h. growth inhibition, % (test concentration not listed). 300,000 tested, 0.57% active;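 active = growth inhibition above about 58% in most replicates, limit read from the data, passing the limit was not always enough; inconclusive = exactly half the replicates above a set limit; inactive = most replicates below a set limit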;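 also: all wells also contain fluconazole at 8 µg/ml as a sub-toxic cotreatment; 0% = median of DMSO wells and 100% = median of geldanamycin control wells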
# PfHsp90 yeast 2: growth inhibition of PfHsp90-expressing yeast, primary screen, antimalarial PfHsp90 inhibitor project, S. cerevisiae, BacTiter-Glo luminescence, single point, set 2 | BacTiter-Glo ATP, 48 h; yeast lacking PDR1 and PDR3 efflux regulators | inhibition, % at 9.4 µM | 310,000 tested, 0.32% active;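 active = every replicate shows inhibition above about 80%, whatever the replicate mean, limit read from the data; inconclusive = mean inhibition reaches the set limit but some replicate falls short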;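 also: 0% = DMSO neutral controls and 100% = 20 µM radicicol positive controls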
# tim23-1 inh: growth inhibitors of tim23-1 mutant yeast, primary screen, luminescence, uHTS; 330,000 tested, 1.3% active; S. cerevisiae tim23-1 growth, BacTiter-Glo luminescence, 24 h; AID 463212, 2010; inhibition, % at 20 µM;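 active = growth inhibition of the mutant yeast at or above 50%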;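 also: temperature-sensitive mutant grown at 25 °C; plate controls were DMSO-treated mutant yeast for no effect and medium wells lacking yeast for full effect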
# tim23-1 conf: tim23-1 mutant yeast growth inhibitors, confirmation, luminescence, single concentration; shares compounds with tim23-1 inh; S. cerevisiae tim23-1 growth, BacTiter-Glo luminescence, 24 h; inhibition, % at 20 µM; 4,400 tested, 83% active;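 active = inhibition above about 39% in either of two replicate wells at 20 µM, limit read from the data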;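 also: temperature-sensitive tim23-1 mutant grown at 25 °C; 0% = DMSO wells with yeast and 100% = medium wells without yeast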
# Starred values were filed as active, the others as inactive; ? = inconclusive; · = no result shown. Compounds with a hit are over-represented: about 4.7% of the library has one in this group of screens.
SMILES,tim10-1 inh,SKKanGAS inh,TIM10 inh,Calb FLC,PfHsp90 yeast 2,tim23-1 inh,tim23-1 conf
CCOC(=O)c1cccc(NC(=O)c2cc3ccccc3o2)c1,23.3,-7.9,27.1,1.7,-1.5,57.9*,51.9*
CC(C)n1c2ccccc2c2nc3ccccc3nc21,36.9,6.0,20.3,-9.0,-19.3,51.1*,52.1*
COc1cc(/C=C/C(=O)OCC(=O)c2ccc(OC(F)F)cc2)ccc1O,-9.0,·,10.3,·,-0.4,64.7*,54.4*
O=C(O)c1cn(-c2ccc(N3CCCC3)c(F)c2)c2c(F)c(F)c(F)cc2c1=O,4.6,13.2,-0.3,3.1,105.8*,53.1*,15.8
CCCC(C)NC(=S)Nc1cc(C)cc(C)c1 (stereo not drawn),17.8,12.8,9.9,-2.8,·,2.6,·
O=C(Nc1ccc([N+](=O)[O-])cc1Cl)c1cc(Cl)ccc1O,30.2,·,21.4,·,7.2,22.8,·
COc1ccc(/C(N)=N/OC(=O)c2ccc(OC)c([N+](=O)[O-])c2)cc1OC,36.7,-1.8,10.5,6.1,11.5,11.5,·
Cc1cccc(N2CCN(C(=O)c3ccc4nc[nH]c4c3)CC2)c1C,34.8,2.2,35.2,19.9,-29.5,35.8,·
Cc1nn(Cc2ccc(C(=O)N/N=C/c3ccncc3)o2)c(C)c1Cl,-12.5,1.7,-2.5,24.9,13.8,-8.0,·
O=C(COC(=O)c1cccs1)NC1CCCC1,-13.2,-7.5,-1.8,-2.3,-7.5,3.0,·
NS(=O)(=O)c1ccc(CNS(=O)(=O)c2ccc3c(c2)OCCO3)cc1,-7.2,-2.8,5.8,-2.6,-9.2,1.8,·
COc1ccc(-c2csc(NC(=O)c3ccccc3Br)c2C(=O)O)cc1,15.8,26.7,17.8,-0.3,33.5,64.5*,72.7*
O=C1[C@H](Oc2ccccc2)[C@@H](c2ccccc2)N1c1ccncc1,29.4,·,18.5,·,7.9,61.6*,31.9
Cc1ccc(C)c(C(=O)COC(=O)c2n[nH]c3ccccc23)c1,23.4,·,36.1,·,-3.4,58.3*,49.1*
CCCCN(C(=O)c1cccc(S(=O)(=O)N(C)c2ccc(C)cc2)c1)c1c(N)n(CCCC)c(=O)[nH]c1=O,-3.9,2.4,-3.7,-11.7,·,-17.5,·
CN(C)CCNC(=O)C(c1ccccc1)c1ccccc1,4.5,-8.1,6.6,-12.0,5.4,-2.0,·
O=C(c1nnsc1S(=O)(=O)c1ccc(Cl)cc1)N1CCOCC1,37.8,-0.9,17.2,4.7,20.0,34.7,·
C=CCOc1ccc(C2/C(=C(\O)c3ccc4c(c3)OCCO4)C(=O)C(=O)N2CCCN2CCOCC2)cc1 (stereo not drawn),3.1,-1.7,3.0,5.0,-0.9,8.3,·
CCOc1ccccc1C(=O)N1c2ccccc2Sc2ccccc21,29.2,-11.2,18.1,-15.1,-3.1,50.9*,42.0*
CCn1c(CN2CCN(C(c3ccccc3)c3ccccc3)CC2)nc2c1c(=O)n(C)c(=O)n2C,11.4,1.0,-8.6,9.7,3.3,14.7,·
O=C(Nc1ccc(Cl)c(Cl)c1)c1ccc(Cl)c(Cl)c1,-28.9,11.7,15.5,·,7.7,6.7,·
O=C(NC(=S)NC1CCCC1)c1ccccc1,29.1,-2.8,8.6,-23.7,-21.3,57.8*,46.4*
Cc1ccc(-c2nnc(OCc3cccnc3)c3ccccc23)cc1,29.7,-0.2,-13.6,-6.1,·,53.1*,54.0*
Cc1ccc(C)c2c1cc(C)c1nnc(SCC(=O)c3cccs3)n12,-15.4,0.1,-34.2,17.8,-3.3,10.6,·
CCOC(=O)c1nc(C)nc(Sc2n[nH]c(-c3cc(C(F)(F)F)cc(C(F)(F)F)c3)n2)c1C,3.0,16.1,-6.5,-15.9,2.5,28.5,·
SMILES,tim10-1 inh,SKKanGAS inh,TIM10 inh,Calb FLC,PfHsp90 yeast 2,tim23-1 inh,tim23-1 conf
Cc1ccc(C(=O)O)cc1NC(=S)NC(=O)c1ccc(-c2ccc(Cl)cc2)o1,-3.1,3.0,-0.3,-0.3,-7.0,-19.5,·
CNC(=O)c1c(C)nc(SCC(=O)NCc2ccc(OC)cc2)c(C#N)c1-c1ccco1,6.7,-6.7,7.4,0.6,5.2,3.0,·
CC(C)(C)C(=O)Nc1cccc(-c2ncon2)c1,4.0,-3.9,-3.8,0.3,31.1,14.8,·
COc1cccc(CNC(=O)CN(C)S(=O)(=O)c2ccc3c(c2)n(C)c(=O)c(=O)n3C)c1,18.4,-13.0,-10.5,-4.3,7.8,7.0,·
Cc1cc(N2CCCCCC2)n2nc(C)c(-c3ccccc3)c2n1,30.4,5.1,37.5,8.8,-0.7,56.5*,51.4*
CC(C)(C)C(=O)/C=c1\[nH]c(=O)/c(=C\c2ccc(F)cc2)s1,20.6,4.4,23.8,-3.3,7.7,52.1*,50.7*
Cc1cccc(NC(=S)NC(=O)c2ccco2)c1C,31.2,-2.2,24.9,-7.4,0.5,55.8*,17.4
CCSc1nc2sccc2c(=O)n1-c1ccccc1,-15.6,-0.1,-31.9,-2.9,-19.7,14.5,·
CC(=O)n1cc(N(C(=O)CCl)c2ccc([N+](=O)[O-])cc2)c2ccccc21,31.6,7.9,36.3,57.0,3.3,63.9*,48.6*
CCC(C)Sc1cc(-c2nc3cc(C)ccn3c2NC2CCCCC2)ccc1OC (stereo not drawn),33.7,·,33.6,·,7.2,60.4*,48.9*
O=C(Nc1ccc(C(=O)Nc2ccccc2Cl)cc1)c1cccnc1,23.8,·,3.4,2.6,-6.3,21.1,·
C[C@]12CCC(=O)C[C@@H]1CC[C@@H]1[C@@H]2CC[C@]2(C)[C@@H](C(=O)COC(=O)CCC(=O)O)CC[C@@H]12,24.2,7.7,5.0,9.1,20.8,25.6,·
O=C(N/N=C/c1cc([N+](=O)[O-])ccc1O)c1cc(-c2ccccc2)nc2ccccc12,38.6,89.7*,35.6,-14.3,-19.7,57.5*,58.3*
CC1CCN(S(=O)(=O)c2ccc(NC(=O)c3ccccc3F)cc2)CC1,35.2,1.0,31.1,-3.9,9.9,51.9*,45.0*
Cc1ccccc1NC(=S)NC(=O)/C=C/c1ccco1,21.3,8.9,7.5,5.7,7.7,55.4*,36.5
CC(C)CN(C(=O)COC(=O)CCC(=O)c1ccc(F)cc1)c1c(N)n(Cc2ccccc2)c(=O)[nH]c1=O,6.6,32.9,14.9,1.8,6.2,10.9,·
CCCn1c(SCC(=O)Nc2ccccc2N2CCCCC2)nc2c1c(=O)n(C)c(=O)n2C,27.5,1.7,17.3,4.8,-4.6,17.3,·
O=C(/C=C/c1ccco1)Nc1scc(-c2ccccc2)c1C(=O)O,-11.1,13.9,9.5,-4.7,48.8,54.8*,45.8*
O=C(Cc1ccccc1)N/N=C/c1ccc([N+](=O)[O-])s1,-13.4,10.1,37.4,0.9,-6.4,-11.7,·
Cc1cc2oc(=O)cc(-c3ccccc3)c2c(C)c1-c1ccc(CO)cc1,14.2,·,-4.3,·,-36.5,53.5*,32.8
CSc1nc2nc3c(cc2c(=O)n1-c1ccccc1C)CCCC3,16.8,-6.6,10.5,9.1,23.3,55.1*,43.6*
